In all, about 340,000 compounds went through this assay and about 280 (0.082%) were called active. The list comes from a sample in which actives are over-represented; it also holds similar structures and randomly drawn compounds. A number with no mark means an inactive call. No stated cut-off is given here; in the data, active means inhibition mostly above about 23% (no sharp cut-off); inactive means mostly below about 18%.
The molecules below were run against 5-hydroxytryptamine receptor 5A (Homo sapiens) (UniProt P47898) (assay: HTR5A inverse agonists in luminescence cell assay, primary screen, counter-screen for OPRM1-OPRD1 heterodimer inverse agonist project, full-deck HTS (AID 504634;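 further: 0% = cells with DMSO and 100% = no-cell wells with DMSO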)). Settings: HTR5A cell line, inverse agonism, at 9.3 µM, stronger effect = higher value.
Sequence of 5-hydroxytryptamine receptor 5A (Homo sapiens) (P47898 whole entry, looked up): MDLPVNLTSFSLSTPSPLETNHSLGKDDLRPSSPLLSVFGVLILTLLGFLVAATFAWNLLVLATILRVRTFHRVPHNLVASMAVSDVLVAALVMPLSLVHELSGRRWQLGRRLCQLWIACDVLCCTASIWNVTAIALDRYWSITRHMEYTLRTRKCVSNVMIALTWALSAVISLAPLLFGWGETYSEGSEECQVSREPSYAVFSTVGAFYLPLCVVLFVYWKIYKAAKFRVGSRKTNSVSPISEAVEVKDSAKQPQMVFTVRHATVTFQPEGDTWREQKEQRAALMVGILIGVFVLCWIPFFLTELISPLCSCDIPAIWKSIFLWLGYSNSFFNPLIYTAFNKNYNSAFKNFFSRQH
`COc1cc(C)nc(N2CCCC(C(=O)NCC(C)C)C2)n1` (stereo not given) gave an inhibition of -13.9%. With `N#CC1(C#N)C(C(=O)C23CC4CC(CC(C4)C2)C3)C12CCOCC2` (stereo not given) the inhibition was 20.3%. With `CCOc1ccc(C(=O)NC(=S)Nc2ccc(N3CCOCC3)c(Cl)c2)cc1[N+](=O)[O-]` the inhibition was 30.9%. `O=C(CCCOc1ccccc1)NNC(=O)c1ccc(Cl)cc1` was tested, and the inhibition was -22.2%. `COc1cccc(COC(=O)C2CCN(S(=O)(=O)c3cccs3)CC2)c1OC` gave an inhibition of -12.6%. With `CC(=O)c1ccc(N2CCN(C(=O)c3ccc(Cl)c(S(=O)(=O)NC4CC4)c3)CC2)c(F)c1` the inhibition was -4.11%. In the case of `CN(C)c1ccc(/C=C/C(=O)c2ccc(C(C)(C)C)cc2)cc1[N+](=O)[O-]`, the inhibition is reported as -5.83%. For `COc1ccc(CN2CCCC(C(=O)N3CCCCC3)C2)cc1` (stereo not given), the inhibition was -7.55%. `Cc1ccc(S(=O)(=O)C2(S(=O)(=O)c3ccc(C)cc3)CCCC2)cc1` gave an inhibition of -9.41%. Work on `Cc1ccc(C(=O)OCC(=O)N2CC(C)CC(C)C2)cc1S(=O)(=O)N1CCCCC1` (stereo not given) yielded an inhibition of 11%. Work on `COn1c(=O)c(=O)n(OC)c2ccccc21` yielded an inhibition of 13.4%. With `Cc1noc(C)c1-c1nc(CSc2ccc(Cl)cc2)no1` the inhibition was -15%. Work on `CCOc1cc(S(=O)(=O)NCc2ccc3c(c2)OCO3)ccc1F` yielded an inhibition of 18.6%. Molecule `CC/C(=C\c1ccc(Cl)cc1)c1ccncc1` has an inhibition of -7.07%. `CC1(c2nnc(Cc3ccccc3)o2)CC(c2ccccc2F)=NO1` (stereo not given) gave an inhibition of -30.2%. `CC(=O)N(O)CCCCCNC(=O)CCC(=O)N(O)CCCCCNC(=O)CCC(=O)N(O)CCCCCNC(=O)CCC(=O)O` showed an inhibition of 2.24%. For `CCc1nc2ccccc2n(CCOCCOCCn2c(=O)c(CC)nc3ccccc32)c1=O`, the inhibition was -0.84%. In the case of `C=C1CCN([C@@H](Cc2ccccc2)C(=O)N2CCOCC2)S(=O)(=O)c2ccccc21`, the inhibition is reported as -14.5%. `COc1cc(CCC(=O)Nc2ccncc2Cl)cc(OC)c1OC` showed an inhibition of 6.7%. With `Cc1cc(C)c(S(=O)(=O)N2CCCC2CNC(=O)c2ccc3c(c2)OCO3)c(C)c1` (stereo not given) the inhibition was 1.64%. `O=C1c2ccccc2[C@@H]2C[C@@H](O)[C@H](Nc3ccccc3Cl)CCN12` showed an inhibition of -0.71%. `COc1ccc(CCNC(=O)COc2cc(C)cc3oc(=O)c(C)c(C)c23)cc1OC` showed an inhibition of -41.4%. For `O=c1ccc2c(-c3ccccc3S(=O)(=O)O)c3ccc(O)c(O)c3oc-2c1O`, the inhibition was 24.5% (active). `COc1ccc(-c2nnc(SC(C)C(=O)NC3CC3)o2)cc1` (stereo not given) was tested, and the inhibition was 24.2% (active). `CC1(C)CC(=O)C(C2c3ccccc3S(=O)(=O)c3ccccc32)C(=O)C1` was tested, and the inhibition was -6.15%. For `COc1ccc(S(=O)(=O)N2CCc3ccccc32)cc1C(=O)Nc1cc(S(C)(=O)=O)ccc1Cl`, the inhibition was -6.04%. With `Cc1ccc2cc(CN(c3ccc(C)c(C)c3)S(C)(=O)=O)c(=O)[nH]c2c1` the inhibition was -3.96%. With `CN(C)c1ccc(/C=C/C(=O)c2ccc(O)cc2)cc1[N+](=O)[O-]` the inhibition was 5.01%. For `Cc1nn(CCCC(=O)NCc2ccccc2Cl)c(=O)c2nccn12`, the inhibition was -28.5%. Molecule `COc1cc(N2CCCC2)c(OC)cc1/C=C(/C#N)c1cccc(Br)c1` has an inhibition of 0.8%. In the case of `OCCN1CCN(CCO)C1=S`, the inhibition is reported as 12.7%. In the case of `CSCCC(NC(=O)COc1ccccc1)C(=O)OCC(=O)c1cc2ccccc2o1` (stereo not given), the inhibition is reported as 33.3% (active). `CCOC(=O)c1cn(CC)c2cc(F)c(F)cc2c1=O` gave an inhibition of -4.15%. For `CCN(c1ccccc1)S(=O)(=O)c1ccc2[nH]c(=O)[nH]c2c1`, the inhibition was 4.19%. In the case of `COc1cc(N)c(Cl)cc1C(=O)OCC(=O)c1ccc2c(c1)NC(=O)CO2`, the inhibition is reported as 10.7%. For `C/C=C/C(=O)Nc1ccc(N2CCN(c3ccc(C(F)(F)F)cn3)CC2)nc1`, the inhibition was -13%. In the case of `Cc1[nH]c2ccccc2c1C(=O)COC(=O)c1c(-c2ccccc2)noc1C`, the inhibition is reported as -12.9%. Molecule `CN(C(=O)COC(=O)CCCc1c[nH]c2ccccc12)c1c(N)n(Cc2ccccc2)c(=O)[nH]c1=O` has an inhibition of 20.6%. With `CCOc1ccc(S(=O)(=O)Nc2cccc(C(=O)NCC3(N4CCCCC4)CCCCC3)c2)cc1` the inhibition was -7.44%. With `Cc1nc(N)c(Br)c(C)c1Br` the inhibition was -6.08%. Work on `CCCCCc1c(C)nc(N2CCN(Cc3ccc4c(c3)OCO4)CC2)[nH]c1=O` yielded an inhibition of -8.1%. `Cc1cc(C)n(-c2ccc3nncn3n2)n1` was tested, and the inhibition was 5.02%. For `Cc1cc(C)cc(NC(=O)CSCc2cnn(-c3ccccc3)c2-n2cccc2)c1`, the inhibition was 3.55%. Molecule `O=C(CSc1nnc2ccc(-c3ccncc3)nn12)N1CCCCC1` has an inhibition of -11.3%. `CCn1cc(C(=O)NCCCN2CCCCCC2)c(=O)c2cc(S(=O)(=O)N3CCc4ccccc4C3)ccc21` showed an inhibition of -11%. `CCNC(=S)N1CCN(S(=O)(=O)c2ccc(Cl)s2)CC1` was tested, and the inhibition was 2.35%. For `COc1ccc(OCc2nnc3n2N=C(c2ccccc2)C(CC(=O)O)S3)cc1` (stereo not given), the inhibition was -14.6%. In the case of `O=C(COc1ccccc1F)NNC(=O)c1ccc(N2CCCCC2)c([N+](=O)[O-])c1`, the inhibition is reported as 7.26%. `CCOC(=O)C1CCN(C(=O)Nc2cccc(OC)c2)CC1` was tested, and the inhibition was 17.6%. Molecule `COc1ccc([C@H]2CC(=O)C=C(c3ccc(CO)cc3)C2)cc1` has an inhibition of 8.13%. With `Cc1cc(NC(=O)CCN2CCN(Cc3ccccc3)CC2)ccc1Br` the inhibition was -5.24%. Molecule `COc1ccc(N2C(=O)C(CC(=O)Nc3ccc(F)cc3)N(CCc3cccs3)C2=O)cc1` (stereo not given) has an inhibition of 6.13%. With `CCc1ccc(CCC(=O)Nc2ccc(S(N)(=O)=O)cc2)o1` the inhibition was -4.51%. `O=C(Nc1ccc(Br)c2cccnc12)c1ccc(Cn2cc([N+](=O)[O-])cn2)o1` gave an inhibition of -5.7%. Work on `Nc1nonc1-n1nnc(C(=O)N/N=C/c2cc(Br)ccc2O)c1CSC1=NCCS1` yielded an inhibition of -4.39%. With `CC(=O)N1CCN(c2ccc(NCc3ccc(C(C)C)cc3)cc2)CC1` the inhibition was -28.6%. `COCc1cc(=O)[nH]c(SC)n1` gave an inhibition of -5.28%. In the case of `CCOc1ccc(NC(=O)CC(Cc2ccc(Cl)cc2)C(=O)O)cc1` (stereo not given), the inhibition is reported as 11.4%. Work on `Cc1c(C(=O)NCCN2C(=O)S/C(=C\c3cccs3)C2=O)cccc1[N+](=O)[O-]` yielded an inhibition of -12.1%. In the case of `COc1ccc(-c2nnc(SCC(=O)NC3CCCCC3)o2)cc1OC`, the inhibition is reported as 0.53%. Molecule `COc1ccc(/C=N/OCc2ccccc2C#N)c(OC)c1` has an inhibition of -3.2%. `CC(C)Cn1cnc2c1c(=O)n(CC(O)c1ccccc1)c(=O)n2CC(C)C` (stereo not given) gave an inhibition of -27.9%. `O=C(NCCC1CCCCN1S(=O)(=O)c1ccccc1)C(=O)NCC1CCCO1` (stereo not given) showed an inhibition of -11.3%. `CC(C)CCN1CCN(C/C=C/c2ccco2)CC1CCO` (stereo not given) showed an inhibition of -0.83%. For `CN(CCc1ccccc1)C(=O)c1cccc(NC(=O)Cc2ccc([N+](=O)[O-])cc2)c1`, the inhibition was -40.2%. `CC[C@]1(C(=O)OC)[C@H]2C(=O)N(Cc3ccccc3)C(=O)[C@H]2[C@H]2CN=C(SCc3ccc(Cl)cc3)N21` gave an inhibition of 4.46%. `O=C(CC1C(=O)NCCN1Cc1ccc(-c2ccccc2)cc1)NCc1ccncc1` (stereo not given) gave an inhibition of -12.3%. Molecule `COc1ccc2c(c1)CCC/C2=N\OC(=O)c1ccccc1F` has an inhibition of 0.11%. With `COc1cc(C(=S)N2CCOCC2)cc(OC)c1OC(=O)c1cc([N+](=O)[O-])c(C)c([N+](=O)[O-])c1` the inhibition was -9.45%. Work on `NS(=O)(=O)c1ccc(CCNC(=O)c2nc(CS(=O)(=O)c3ccc(Cl)cc3)no2)cc1` yielded an inhibition of -12.4%. Molecule `CN1C(CC(=O)Nc2ccc(Br)cc2)c2ccccc2CC1(C)C` (stereo not given) has an inhibition of -2.97%. `Cc1cc(C)cc(C(=O)NC(CC(N)=O)c2ccc(N3CCC(N4CCCCC4)CC3)c([N+](=O)[O-])c2)c1` (stereo not given) gave an inhibition of -1.31%. For `Cc1cc(-c2nc(C)c(-c3nnc(SCC(=O)Nc4ccccc4)n3C)s2)no1`, the inhibition was 0.1%. `O=C(/C=C/c1ccc(Cl)c([N+](=O)[O-])c1)c1ccc(O)cc1` was tested, and the inhibition was 25.2% (active). `CC(C)(C)c1ccc(S(=O)(=O)N2CCN(C(=O)c3ccc4c(c3)C(=O)N(Cc3ccncc3)C4=O)CC2)cc1` showed an inhibition of 5.4%. `Cc1ccccc1-c1n[nH]c(=S)n1/N=C/c1ccc(-c2ccccc2Br)o1` showed an inhibition of 4.19%. `Cc1noc(C)c1NC(=O)Nc1ccc2c(c1)C(=O)N([C@H](C)CO)C[C@H](C)[C@@H](CN(C)C(=O)Nc1ccccc1)O2` gave an inhibition of -10%. Molecule `Cc1ccc(OCCC(=O)Nc2ccc(S(=O)(=O)Nc3nccs3)cc2)cc1` has an inhibition of -6.52%. For `CCCCN1CC(COc2ccccc2)Oc2cccc(F)c2S1(=O)=O` (stereo not given), the inhibition was -4.35%. In the case of `NC(=O)c1cc(S(=O)(=O)NCCCc2ccco2)cs1`, the inhibition is reported as 1.79%. In the case of `S=C(Nc1ccc(Br)cc1Cl)N1CCC2(CC1)OCCO2`, the inhibition is reported as 2.4%. `CC[C@H](C)[C@@H](C(=O)N1CCNCC1)n1cc([C@@H](N)Cc2ccc(O)cc2)nn1` was tested, and the inhibition was -7.48%. Molecule `O=C(NCCS(=O)(=O)N1CCN(c2ccc(F)cc2)CC1)c1ccc2c(c1)OCO2` has an inhibition of 9.72%. `CCCCc1c(O)nc2n(c1=O)CCS2` gave an inhibition of -25.6%. `Cc1cc(C(=O)COc2ccccc2[N+](=O)[O-])c(C)n1-c1cccc(S(=O)(=O)N2CCOCC2)c1` gave an inhibition of -23.2%. Work on `CSCCC(NC(=O)COc1ccccc1)C(=O)OCCOc1ccc(Br)cc1` (stereo not given) yielded an inhibition of -4.54%. `CC(C)CCNC(=O)C(C)N(C(=O)Cn1nnc(-c2ccc(F)cc2)n1)C1CCCC1` (stereo not given) gave an inhibition of -27.5%. With `CC1CCCN(c2ccc(C(=O)NCCc3ccccc3)cn2)C1` (stereo not given) the inhibition was -15.3%. In the case of `CSc1cccc(NC(=O)C2CCCN2S(=O)(=O)c2ccc3c(c2)CCC(=O)N3)c1` (stereo not given), the inhibition is reported as -6.95%. In the case of `Cc1ccc(C(=O)NCC(=O)NC2CC2)cc1`, the inhibition is reported as 4.21%.

From PubChem BioAssay AID504634 (The Scripps Research Institute Molecular Screening Center, 2011)
